# Results taken from the supplement of paper PMC10849652.
# About 8,800 targets were measured; listed, in parts, are those with a hit and a random draw of the rest. About 0.5% of all pairs of compound and target were hits.
# Compound: CC(=O)c1cnc2ccc(-c3cc(Cl)c(O)c(Cl)c3)nc2c1N[C@H]1CC[C@H](CN(C)C)CC1
# Assay: log2 fold change, soluble protein after heating vs DMSO (PISA); higher = thermal stabilisation; K562 lysate, 10 uM; active = over 0.2 and 3.5 SD of the protein, either way, in both replicates (recomputed)
# Outline: (§1)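 Values give the log-two fold change in thermal stability against solvent controls, from duplicates. Crude K562 extract at 1 mg/mL protein, made by dounce homogenisation in PBS pH 7.4 with 1 mM MgCl2, was treated with 10 μM compound for 30 min. After 3 min heating across 48°C-58°C, aliquots were pooled, adjusted to 0.5% NP-40 at 4°C and centrifuged at 21,000xg for 90 min. The supernatant was measured by TMTpro 16plex LC-MS/MS with channel sums equalised.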
# UniProt P27448, sequence (P27448 whole entry, looked up): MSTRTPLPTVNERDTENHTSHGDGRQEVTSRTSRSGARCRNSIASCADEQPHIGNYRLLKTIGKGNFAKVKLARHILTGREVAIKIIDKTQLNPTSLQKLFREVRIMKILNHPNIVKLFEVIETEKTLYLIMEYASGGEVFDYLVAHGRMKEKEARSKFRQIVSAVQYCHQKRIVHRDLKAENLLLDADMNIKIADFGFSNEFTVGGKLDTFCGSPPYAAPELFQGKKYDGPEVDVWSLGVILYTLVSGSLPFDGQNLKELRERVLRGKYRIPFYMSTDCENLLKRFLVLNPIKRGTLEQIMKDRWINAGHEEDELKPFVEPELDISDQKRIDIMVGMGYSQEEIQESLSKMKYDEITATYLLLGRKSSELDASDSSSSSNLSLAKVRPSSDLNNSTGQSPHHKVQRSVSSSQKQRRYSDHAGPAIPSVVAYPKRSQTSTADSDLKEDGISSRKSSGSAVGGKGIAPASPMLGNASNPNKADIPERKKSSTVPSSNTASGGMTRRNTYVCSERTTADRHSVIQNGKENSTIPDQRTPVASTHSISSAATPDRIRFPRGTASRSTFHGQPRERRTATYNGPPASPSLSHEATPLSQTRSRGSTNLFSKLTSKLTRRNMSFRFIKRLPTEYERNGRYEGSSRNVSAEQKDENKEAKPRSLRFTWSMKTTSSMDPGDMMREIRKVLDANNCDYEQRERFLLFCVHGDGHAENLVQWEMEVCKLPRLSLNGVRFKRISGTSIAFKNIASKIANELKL
# UniProt Q9NS87, sequence (Q9NS87 whole entry, looked up): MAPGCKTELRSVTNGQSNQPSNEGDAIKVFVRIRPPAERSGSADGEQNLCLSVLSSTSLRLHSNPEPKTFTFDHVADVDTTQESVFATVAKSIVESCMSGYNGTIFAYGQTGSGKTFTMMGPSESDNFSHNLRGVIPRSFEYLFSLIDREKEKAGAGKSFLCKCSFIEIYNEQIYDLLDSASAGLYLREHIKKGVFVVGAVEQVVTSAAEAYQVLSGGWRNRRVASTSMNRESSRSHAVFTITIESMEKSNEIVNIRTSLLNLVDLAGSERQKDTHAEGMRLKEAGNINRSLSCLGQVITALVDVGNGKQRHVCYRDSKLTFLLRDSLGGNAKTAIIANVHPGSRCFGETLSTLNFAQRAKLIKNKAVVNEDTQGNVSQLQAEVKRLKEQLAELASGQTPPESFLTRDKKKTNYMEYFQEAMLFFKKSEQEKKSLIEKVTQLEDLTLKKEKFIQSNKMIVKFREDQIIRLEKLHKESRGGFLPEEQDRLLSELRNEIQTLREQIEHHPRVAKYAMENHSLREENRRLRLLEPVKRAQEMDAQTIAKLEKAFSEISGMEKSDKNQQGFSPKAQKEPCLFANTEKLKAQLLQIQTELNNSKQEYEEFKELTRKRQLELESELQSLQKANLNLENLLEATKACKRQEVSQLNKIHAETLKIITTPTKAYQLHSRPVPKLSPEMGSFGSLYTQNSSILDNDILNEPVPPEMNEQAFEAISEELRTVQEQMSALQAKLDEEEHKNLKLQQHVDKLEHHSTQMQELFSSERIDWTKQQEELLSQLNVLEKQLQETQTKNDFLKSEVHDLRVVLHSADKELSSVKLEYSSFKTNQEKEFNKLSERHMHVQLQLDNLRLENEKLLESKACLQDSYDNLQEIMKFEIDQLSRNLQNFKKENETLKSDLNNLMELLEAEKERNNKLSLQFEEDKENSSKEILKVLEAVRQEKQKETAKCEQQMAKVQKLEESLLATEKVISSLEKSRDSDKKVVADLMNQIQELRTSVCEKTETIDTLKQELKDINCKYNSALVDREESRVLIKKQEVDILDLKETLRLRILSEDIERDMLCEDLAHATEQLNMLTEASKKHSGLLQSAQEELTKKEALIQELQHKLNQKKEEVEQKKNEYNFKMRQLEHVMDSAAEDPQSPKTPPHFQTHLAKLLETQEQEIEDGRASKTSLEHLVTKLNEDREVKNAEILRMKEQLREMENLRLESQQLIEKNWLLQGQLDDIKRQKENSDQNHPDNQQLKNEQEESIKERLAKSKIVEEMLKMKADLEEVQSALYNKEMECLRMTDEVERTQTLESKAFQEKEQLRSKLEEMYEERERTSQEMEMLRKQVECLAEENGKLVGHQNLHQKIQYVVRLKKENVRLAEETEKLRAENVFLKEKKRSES
# UniProt Q00013, sequence (Q00013 whole entry, looked up): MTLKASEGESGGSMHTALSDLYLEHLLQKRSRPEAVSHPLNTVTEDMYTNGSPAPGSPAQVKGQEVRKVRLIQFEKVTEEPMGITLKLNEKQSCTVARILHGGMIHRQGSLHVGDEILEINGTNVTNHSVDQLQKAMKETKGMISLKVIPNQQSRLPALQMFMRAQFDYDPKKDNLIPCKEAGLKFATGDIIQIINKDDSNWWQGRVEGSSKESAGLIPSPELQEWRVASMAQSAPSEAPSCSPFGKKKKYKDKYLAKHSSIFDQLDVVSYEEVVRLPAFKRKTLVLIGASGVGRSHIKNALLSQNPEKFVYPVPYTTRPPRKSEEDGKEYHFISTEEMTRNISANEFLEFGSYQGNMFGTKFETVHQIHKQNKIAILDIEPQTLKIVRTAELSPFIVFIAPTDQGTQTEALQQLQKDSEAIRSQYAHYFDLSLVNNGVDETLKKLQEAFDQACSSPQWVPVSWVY
# UniProt Q9H0B6, sequence (Q9H0B6 whole entry, looked up): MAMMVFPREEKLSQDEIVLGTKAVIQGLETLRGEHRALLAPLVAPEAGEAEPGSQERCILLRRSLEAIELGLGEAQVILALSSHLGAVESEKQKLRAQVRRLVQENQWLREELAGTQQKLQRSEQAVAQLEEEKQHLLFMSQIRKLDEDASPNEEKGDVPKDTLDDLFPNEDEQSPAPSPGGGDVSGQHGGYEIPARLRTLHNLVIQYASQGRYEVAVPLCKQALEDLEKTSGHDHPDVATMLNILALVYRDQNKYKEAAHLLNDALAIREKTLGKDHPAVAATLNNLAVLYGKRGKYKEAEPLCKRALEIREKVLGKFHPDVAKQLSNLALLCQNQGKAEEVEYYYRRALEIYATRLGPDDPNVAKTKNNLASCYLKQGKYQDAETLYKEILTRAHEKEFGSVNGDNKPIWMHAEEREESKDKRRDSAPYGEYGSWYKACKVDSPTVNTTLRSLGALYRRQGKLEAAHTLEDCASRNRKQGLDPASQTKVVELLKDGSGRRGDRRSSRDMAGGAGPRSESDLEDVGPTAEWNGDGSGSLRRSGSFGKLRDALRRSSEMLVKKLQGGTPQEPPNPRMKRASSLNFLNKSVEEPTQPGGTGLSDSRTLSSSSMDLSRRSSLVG
# UniProt Q96RQ3, sequence (Q96RQ3 whole entry, looked up): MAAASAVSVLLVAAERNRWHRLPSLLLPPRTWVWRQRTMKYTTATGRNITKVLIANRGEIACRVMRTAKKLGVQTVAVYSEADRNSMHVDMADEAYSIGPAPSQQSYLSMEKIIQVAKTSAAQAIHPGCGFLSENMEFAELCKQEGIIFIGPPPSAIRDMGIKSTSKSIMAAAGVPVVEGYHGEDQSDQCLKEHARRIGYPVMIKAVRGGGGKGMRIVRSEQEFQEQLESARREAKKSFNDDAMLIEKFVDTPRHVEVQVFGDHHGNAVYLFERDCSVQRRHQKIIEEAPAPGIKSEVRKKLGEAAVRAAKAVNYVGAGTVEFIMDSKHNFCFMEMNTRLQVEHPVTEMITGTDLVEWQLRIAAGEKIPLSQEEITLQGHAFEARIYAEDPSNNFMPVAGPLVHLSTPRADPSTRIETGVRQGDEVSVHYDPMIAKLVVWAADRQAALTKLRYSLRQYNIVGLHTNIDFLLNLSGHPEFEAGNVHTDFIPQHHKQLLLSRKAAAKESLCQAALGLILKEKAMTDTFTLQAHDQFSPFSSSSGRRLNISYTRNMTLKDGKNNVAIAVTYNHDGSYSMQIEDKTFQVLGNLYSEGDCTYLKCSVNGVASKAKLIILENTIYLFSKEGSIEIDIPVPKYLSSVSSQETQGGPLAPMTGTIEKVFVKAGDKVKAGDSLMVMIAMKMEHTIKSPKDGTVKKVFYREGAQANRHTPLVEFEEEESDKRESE
# UniProt Q9Y2X0, sequence (Q9Y2X0 whole entry, looked up): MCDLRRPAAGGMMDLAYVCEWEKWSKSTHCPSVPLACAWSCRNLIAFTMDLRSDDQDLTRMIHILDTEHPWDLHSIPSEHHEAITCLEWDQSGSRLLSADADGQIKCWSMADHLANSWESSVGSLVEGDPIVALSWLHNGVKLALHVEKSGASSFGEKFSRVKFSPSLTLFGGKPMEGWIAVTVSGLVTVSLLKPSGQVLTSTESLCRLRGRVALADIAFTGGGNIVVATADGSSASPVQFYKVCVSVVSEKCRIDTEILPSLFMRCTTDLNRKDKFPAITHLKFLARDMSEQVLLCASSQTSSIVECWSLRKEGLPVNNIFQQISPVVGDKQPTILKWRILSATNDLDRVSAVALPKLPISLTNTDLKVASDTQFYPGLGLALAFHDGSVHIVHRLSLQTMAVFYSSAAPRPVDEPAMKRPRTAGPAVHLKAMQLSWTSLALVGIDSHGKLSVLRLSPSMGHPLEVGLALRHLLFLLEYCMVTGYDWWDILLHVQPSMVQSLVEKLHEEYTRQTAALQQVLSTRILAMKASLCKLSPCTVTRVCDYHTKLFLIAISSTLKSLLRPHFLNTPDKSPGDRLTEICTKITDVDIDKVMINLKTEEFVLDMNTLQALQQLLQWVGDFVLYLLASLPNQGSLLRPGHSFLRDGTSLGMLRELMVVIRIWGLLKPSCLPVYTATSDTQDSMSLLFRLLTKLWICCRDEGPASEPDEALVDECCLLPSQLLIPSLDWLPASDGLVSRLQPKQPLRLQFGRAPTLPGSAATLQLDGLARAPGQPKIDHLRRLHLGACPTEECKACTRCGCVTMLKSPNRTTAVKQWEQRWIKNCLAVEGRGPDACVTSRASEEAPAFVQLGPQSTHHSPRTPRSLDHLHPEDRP
# UniProt Q9H8H3, sequence (Q9H8H3 whole entry, looked up): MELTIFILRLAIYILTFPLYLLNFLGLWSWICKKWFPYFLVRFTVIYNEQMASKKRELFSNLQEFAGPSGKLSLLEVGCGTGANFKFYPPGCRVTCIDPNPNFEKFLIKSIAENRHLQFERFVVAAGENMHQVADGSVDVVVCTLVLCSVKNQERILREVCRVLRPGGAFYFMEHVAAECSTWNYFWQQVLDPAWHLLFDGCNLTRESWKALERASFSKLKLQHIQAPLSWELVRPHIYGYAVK
row,Target,log2 fold change
1,MED16 (UniProt Q9Y2X0),-0.012 (inactive)
2,LAP3 (UniProt P28838),-0.03 (inactive)
3,LUZP1 (UniProt Q86V48),-0.002 (inactive)
4,KSR1 (UniProt Q8IVT5),-0.103 (inactive)
5,LTN1 isoform 3 (UniProt O94822),0.018 (inactive)
6,MAP2K3 isoform 3 (UniProt P46734),0.095 (inactive)
7,MRPL46 (UniProt Q9H2W6),0.018 (inactive)
8,MCU (UniProt Q8NE86),0.04 (inactive)
9,KIF14 (UniProt Q15058),0.024 (inactive)
10,KIF15 (UniProt Q9NS87),0.006 (inactive)
11,MAP3K4 (UniProt Q9Y6R4),0.19 (inactive)
12,LIMS1 isoform 3 (UniProt P48059),0.033 (inactive)
13,KIF11 (UniProt P52732),-0.003 (inactive)
14,KIFC1 (UniProt Q9BW19),-0.002 (inactive)
15,MAT2B (UniProt Q9NZL9),-0.008 (inactive)
16,MFF isoform 2 (UniProt Q9GZY8),-0.044 (inactive)
17,KPNA2 (UniProt P52292),-0.011 (inactive)
18,MED8 isoform 2 (UniProt Q96G25),0.024 (inactive)
19,MAPK8 isoform 3 (UniProt P45983),0.445 (active)
20,MGST3 (UniProt O14880),-0.004 (inactive)

row,Target,log2 fold change
1,KIF4A (UniProt O95239),0.007 (inactive)
2,MPP1 (UniProt Q00013),0.011 (inactive)
3,MAP4 (UniProt E7EVA0),-0.009 (inactive)
4,LARS2 (UniProt Q15031),0.034 (inactive)
5,LIMK2 isoform 3 (UniProt P53671),0.003 (inactive)
6,KPNA4 (UniProt O00629),-0.047 (inactive)
7,MAP7D3 (UniProt Q8IWC1),0.005 (inactive)
8,METTL7A (UniProt Q9H8H3),-0.055 (inactive)
9,LYN (UniProt P07948),0.141 (inactive)
10,LUC7L (UniProt Q9NQ29),0.003 (inactive)
11,LYSMD3 (UniProt Q7Z3D4),-0.072 (inactive)
12,KRR1 (UniProt Q13601),0.009 (inactive)
13,METTL2A (UniProt Q96IZ6),0.044 (inactive)
14,MARK3 (UniProt P27448),-0.081 (inactive)
15,MLH1 (UniProt P40692),-0.009 (inactive)
16,KLC2 (UniProt Q9H0B6),0.01 (inactive)
17,MCCC1 (UniProt Q96RQ3),-0.033 (inactive)
18,MAPK3 (UniProt P27361),0.017 (inactive)
19,MITD1 (UniProt Q8WV92),-0.067 (inactive)

# Compound: CC(C)(C)Cn1c(N)nc2ccc(-c3[nH]c(C(C)(C)C)nc3-c3ccc(F)cc3)nc21 [ralimetinib]
# Assay: as above
# Outline: as §1
row,Target,log2 fold change
1,MED16 (UniProt Q9Y2X0),0.057 (inactive)
2,LAP3 (UniProt P28838),-0.05 (inactive)
3,LUZP1 (UniProt Q86V48),0.003 (inactive)
4,KSR1 (UniProt Q8IVT5),0.054 (inactive)
5,LTN1 isoform 3 (UniProt O94822),0.016 (inactive)
6,MAP2K3 isoform 3 (UniProt P46734),0.012 (inactive)
7,MRPL46 (UniProt Q9H2W6),0.048 (inactive)
8,MCU (UniProt Q8NE86),0.086 (inactive)
9,KIF14 (UniProt Q15058),0.002 (inactive)
10,KIF15 (UniProt Q9NS87),0.008 (inactive)
11,MAP3K4 (UniProt Q9Y6R4),0 (inactive)
12,LIMS1 isoform 3 (UniProt P48059),0.003 (inactive)
13,KIF11 (UniProt P52732),0.029 (inactive)
14,KIFC1 (UniProt Q9BW19),-0.025 (inactive)
15,MAT2B (UniProt Q9NZL9),-0.005 (inactive)
16,MFF isoform 2 (UniProt Q9GZY8),-0.03 (inactive)
17,KPNA2 (UniProt P52292),-0.001 (inactive)
18,MED8 isoform 2 (UniProt Q96G25),0.012 (inactive)
19,MAPK8 isoform 3 (UniProt P45983),0.294 (inactive)
20,MGST3 (UniProt O14880),0.041 (inactive)

row,Target,log2 fold change
1,KIF4A (UniProt O95239),-0.014 (inactive)
2,MPP1 (UniProt Q00013),-0.01 (inactive)
3,MAP4 (UniProt E7EVA0),-0.038 (inactive)
4,LARS2 (UniProt Q15031),0.026 (inactive)
5,LIMK2 isoform 3 (UniProt P53671),0 (inactive)
6,KPNA4 (UniProt O00629),-0.024 (inactive)
7,MAP7D3 (UniProt Q8IWC1),0.023 (inactive)
8,METTL7A (UniProt Q9H8H3),0.036 (inactive)
9,LYN (UniProt P07948),-0.068 (inactive)
10,LUC7L (UniProt Q9NQ29),0.008 (inactive)
11,LYSMD3 (UniProt Q7Z3D4),0.003 (inactive)
12,KRR1 (UniProt Q13601),0.035 (inactive)
13,METTL2A (UniProt Q96IZ6),0.048 (inactive)
14,MARK3 (UniProt P27448),0.028 (inactive)
15,MLH1 (UniProt P40692),0.02 (inactive)
16,KLC2 (UniProt Q9H0B6),0.003 (inactive)
17,MCCC1 (UniProt Q96RQ3),0.022 (inactive)
18,MAPK3 (UniProt P27361),-0.02 (inactive)
19,MITD1 (UniProt Q8WV92),-0.039 (inactive)
